Publication PMC10812921, “Transcriptional Coactivator BOB1 (OBF1, OCA-B) Modulates the Specificity of DNA Recognition by the POU-Domain Factors OCT1 and OCT2 in a Monomeric Configuration”

Experiments:
[1] = biological target: POU1 (OCT1 POU domain) (human, UniProt P14859 260-458); assay: EMSA-SELEX-seq; no BOB1; 20 mM Tris-HCl pH 7.6, 140 mM NaCl, 10% glycerol, 0.5 mM EDTA, 0.05% Triton X-100, 0.1 mg/mL BSA, 0.1 mg/mL poly(dI-dC), 5 mM DTT, room temperature, 20 min; high values mean tight binding; settings: protein: recombinant; dsDNA, one strand shown
In short: (§1)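 In this selection, tagged POU-domain proteins from E. coli BL21, purified under denaturing conditions and renatured, were bound to a PCR-amplified double-stranded random 35-nt library with or without coactivator protein. Reactions held 30 ng protein, 300 ng library and, where used, 28 ng coactivator protein in 20 μL Tris–HCl pH 7.6 binding buffer for 20 min at RT. Complex bands were cut from native 6% PAGE, eluted and PCR-amplified over four rounds, then Illumina-sequenced, and binding preference is the percentage of sequenced 8-mers matching a motif pattern.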

[2] = biological target: T1, POU2 (OCT2 POU domain) (human, UniProt P09086 175-386); assay: as above; settings: protein: recombinant; dsDNA, one strand shown
T1 sequence: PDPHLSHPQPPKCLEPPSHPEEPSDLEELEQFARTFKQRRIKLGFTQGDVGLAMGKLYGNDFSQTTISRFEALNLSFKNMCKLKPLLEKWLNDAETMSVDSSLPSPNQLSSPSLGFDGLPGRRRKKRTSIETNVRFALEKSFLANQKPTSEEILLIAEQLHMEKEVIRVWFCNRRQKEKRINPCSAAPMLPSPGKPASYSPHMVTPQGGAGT
In short: as §1

[3] = biological target: POU1 (OCT1 POU domain);BOB1 (OBF1, OCA-B) (human;human, UniProt P14859;Q16633 260-458;1-256, |); assay: EMSA-SELEX-seq; with BOB1 (ternary complex band); 20 mM Tris-HCl pH 7.6, 140 mM NaCl, 10% glycerol, 0.5 mM EDTA, 0.05% Triton X-100, 0.1 mg/mL BSA, 0.1 mg/mL poly(dI-dC), 5 mM DTT, room temperature, 20 min; high values mean tight binding; settings: protein: recombinant;recombinant; copies: 1;1; dsDNA, one strand shown
In short: as §1

[4] = biological target: T2, POU2 (OCT2 POU domain);BOB1 (OBF1, OCA-B) (human;human, UniProt P09086;Q16633 175-386;1-256, |); assay: as above; settings: protein: recombinant;recombinant; copies: 1;1; dsDNA, one strand shown
T2 sequence 1: T1 sequence
T2 sequence 2: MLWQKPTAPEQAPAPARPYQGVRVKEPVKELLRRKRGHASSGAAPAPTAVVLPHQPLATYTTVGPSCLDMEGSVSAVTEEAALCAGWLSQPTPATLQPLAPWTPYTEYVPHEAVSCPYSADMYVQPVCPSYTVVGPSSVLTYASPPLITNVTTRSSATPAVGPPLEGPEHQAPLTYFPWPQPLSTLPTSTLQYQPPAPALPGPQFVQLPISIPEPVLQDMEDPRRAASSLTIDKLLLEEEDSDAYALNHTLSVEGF
In short: as §1

POU1 (OCT1 POU domain), sequence (P14859 260-458): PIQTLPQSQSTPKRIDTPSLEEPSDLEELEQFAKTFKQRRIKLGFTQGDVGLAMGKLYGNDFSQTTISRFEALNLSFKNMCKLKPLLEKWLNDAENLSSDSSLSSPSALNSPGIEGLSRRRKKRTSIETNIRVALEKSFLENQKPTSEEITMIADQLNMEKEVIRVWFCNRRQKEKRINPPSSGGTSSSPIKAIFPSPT

Sequence	binding signal [1]	binding signal [2]	binding signal [3]	binding signal [4]
AAACAAAC	0.066 % of ANNNNAAN 8-mers	0.0506 % of ANNNNAAN 8-mers	0.109 % of ANNNNAAN 8-mers	0.0512 % of ANNNNAAN 8-mers
AAGTGAAA	0.0721 % of ANNNNAAN 8-mers	0.0587 % of ANNNNAAN 8-mers	0.0788 % of ANNNNAAN 8-mers	0.0627 % of ANNNNAAN 8-mers
AGCGTAAT	0.0591 % of ANNNNAAN 8-mers	0.0748 % of ANNNNAAN 8-mers	0.0382 % of ANNNNAAN 8-mers	0.0611 % of ANNNNAAN 8-mers
AAAGTAAG	0.0641 % of ANNNNAAN 8-mers	0.0685 % of ANNNNAAN 8-mers	0.0851 % of ANNNNAAN 8-mers	0.0834 % of ANNNNAAN 8-mers
AAAGGAAC	0.0435 % of ANNNNAAN 8-mers	0.0443 % of ANNNNAAN 8-mers	0.0476 % of ANNNNAAN 8-mers	0.0371 % of ANNNNAAN 8-mers
AGACGAAG	0.0198 % of ANNNNAAN 8-mers	0.019 % of ANNNNAAN 8-mers	0.0203 % of ANNNNAAN 8-mers	0.0272 % of ANNNNAAN 8-mers
AGTCCAAG	0.0236 % of ANNNNAAN 8-mers	0.0253 % of ANNNNAAN 8-mers	0.0261 % of ANNNNAAN 8-mers	0.0215 % of ANNNNAAN 8-mers
ATGCGAAT	0.124 % of ANNNNAAN 8-mers	0.165 % of ANNNNAAN 8-mers	0.0901 % of ANNNNAAN 8-mers	0.128 % of ANNNNAAN 8-mers
ACAGGAAC	0.0244 % of ANNNNAAN 8-mers	0.0265 % of ANNNNAAN 8-mers	0.0222 % of ANNNNAAN 8-mers	0.0239 % of ANNNNAAN 8-mers
ACAGTAAT	0.0614 % of ANNNNAAN 8-mers	0.0725 % of ANNNNAAN 8-mers	0.0406 % of ANNNNAAN 8-mers	0.0553 % of ANNNNAAN 8-mers
ATCGCAAA	0.0515 % of ANNNNAAN 8-mers	0.0478 % of ANNNNAAN 8-mers	0.0816 % of ANNNNAAN 8-mers	0.0413 % of ANNNNAAN 8-mers
ATTGCAAC	0.0256 % of ANNNNAAN 8-mers	0.0178 % of ANNNNAAN 8-mers	0.0195 % of ANNNNAAN 8-mers	0.0272 % of ANNNNAAN 8-mers
ATTACAAT	0.195 % of ANNNNAAN 8-mers	0.26 % of ANNNNAAN 8-mers	0.0847 % of ANNNNAAN 8-mers	0.0966 % of ANNNNAAN 8-mers
ACTGTAAA	0.0404 % of ANNNNAAN 8-mers	0.042 % of ANNNNAAN 8-mers	0.0406 % of ANNNNAAN 8-mers	0.0388 % of ANNNNAAN 8-mers
ACATAAAC	0.087 % of ANNNNAAN 8-mers	0.106 % of ANNNNAAN 8-mers	0.0652 % of ANNNNAAN 8-mers	0.0751 % of ANNNNAAN 8-mers
AAACGAAC	0.0328 % of ANNNNAAN 8-mers	0.0293 % of ANNNNAAN 8-mers	0.0437 % of ANNNNAAN 8-mers	0.0355 % of ANNNNAAN 8-mers
ACCTGAAT	0.0583 % of ANNNNAAN 8-mers	0.0656 % of ANNNNAAN 8-mers	0.0359 % of ANNNNAAN 8-mers	0.0438 % of ANNNNAAN 8-mers
ATGTAAAC	0.249 % of ANNNNAAN 8-mers	0.196 % of ANNNNAAN 8-mers	0.293 % of ANNNNAAN 8-mers	0.227 % of ANNNNAAN 8-mers
ACGGCAAA	0.0328 % of ANNNNAAN 8-mers	0.0305 % of ANNNNAAN 8-mers	0.0445 % of ANNNNAAN 8-mers	0.0371 % of ANNNNAAN 8-mers
ATACCAAC	0.0244 % of ANNNNAAN 8-mers	0.0276 % of ANNNNAAN 8-mers	0.0242 % of ANNNNAAN 8-mers	0.0215 % of ANNNNAAN 8-mers
AGTGGAAT	0.0995 % of ANNNNAAN 8-mers	0.121 % of ANNNNAAN 8-mers	0.0847 % of ANNNNAAN 8-mers	0.104 % of ANNNNAAN 8-mers
ACGGTAAA	0.0389 % of ANNNNAAN 8-mers	0.0524 % of ANNNNAAN 8-mers	0.0507 % of ANNNNAAN 8-mers	0.0504 % of ANNNNAAN 8-mers
ACCTAAAC	0.013 % of ANNNNAAN 8-mers	0.0178 % of ANNNNAAN 8-mers	0.0211 % of ANNNNAAN 8-mers	0.0223 % of ANNNNAAN 8-mers
